DAX1 inh-1 – DAX1 (NR0B1) inhibitors on StAR promoter, primary screen, cell-based, luminescence, SF-1 (NR5A1), full-length DAX-1; 370,000 compounds, 1.1% hits; inhibition, % at 6.8 µM; HEK293T StAR-luciferase reporter, SF-1/DAX-1 repression relief;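 active means inhibition above the mean over all tested compounds plus 3 SD, cut at about 3.6% in these data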;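 further: 0% = DAX-1 cells with DMSO and 100% = cells lacking DAX-1 with DMSO; higher inhibition means more luminescence from relief of DAX-1 repression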
SMARCA2 activ – SMARCA2 (BRM) function activators, primary screen, cell-based, luminescence, high throughput | MG213 cells, MMTV-luciferase reporter, dexamethasone, overnight | activation, % at 9.1 µM | 370,000 compounds, 1% hits | AID 652017, 2013; in the data active means activation above about 7.8%;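 further: 0% = vehicle wells and 100% = reference activator wells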
DAX1 inh-2 – DAX1 (NR0B1) inhibitors, primary screen, cell-based, HEK293, Gal4-DAX1, luciferase luminescence. inhibition, % at 6.75 µM. Nuclear receptor subfamily 0 group B member 1 (Homo sapiens), P51843. 340,000 compounds, 0.99% hits. AID 504766, 2011. HEK293 Gal4-DAX1 luciferase reporter;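 active means inhibition above the mean over all tested compounds plus 3 SD, cut at about 4.2% in these data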;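 further: 0% = DAX1-transfected cells with DMSO and 100% = empty-vector control cells with DMSO; inhibition shows as a rise in luminescence from relieved DAX1 repression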
hgDAF-12 ag – H. glycines DAF-12 receptor agonists, primary screen, cell-based, luminescence, HEK293, GAL4 fusion, UAS-luciferase | activation, % at 6.8 µM | Nuclear hormone receptor DAF-12 (Heterodera glycines), GAL4 fusion | HEK293 GAL4-hgDAF12 UAS-luciferase reporter, agonist luminescence; normalized to butyrate control | 370,000 compounds, 1.8% hits;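 active means activation above a cutoff set at the mean of all screened compounds plus 3 SD, cut at about 10% in these data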;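 further: 0% = DMSO wells and 100% = sodium butyrate wells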
hcDAF-12 act – H. contortus DAF-12 nuclear receptor activators, primary screen, cell-based, luminescence, HEK293, lit1-tk-luc reporter; 370,000 compounds, 1.4% hits; HEK293 hcDAF-12 lit1-tk-luc reporter; 0% DMSO, 100% Δ7-dafachronic acid; activation, % at 6.8 µM; AID 652067, 2013;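 active means activation above the mean of all tested compounds plus 3 SD, cut at about 5.5% in these data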;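 further: 100% = response to 3 µM Δ7-dafachronic acid high control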
ssDAF-12 act – S. stercoralis DAF-12 nuclear receptor activators, primary screen, cell-based, luminescence, HEK293, GRIP1 co-expression, lit1-tk-luc; HEK293 ssDAF-12/GRIP1 lit1-tk-luc reporter; % of 3 µM dafachronic acid response; activation, % at 6.8 µM; 370,000 compounds, 1% hits; AID 652126, 2013;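 active means activation above the mean over all tested compounds plus 3 SD, cut at about 0.9% in these data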;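 further: 0% = DMSO-only wells and 100% = 3 µM delta7-dafachronic acid wells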
LXRb hcDAF ctr – LXR agonists, Gal4 luciferase reporter, confirmation, counter-screen for hcDAF-12 agonist project, cell-based, luminescence, HEK293, H. contortus campaign; shares compounds with hcDAF-12 act; HEK293 Gal4-LXR tk-luc reporter, 24 h; normalized: DMSO 0%, positive control 100%; activation, % at 6.8 µM; 3,400 tested, under 10 active; AID 743027, 2013;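 active means mean percent activation of the reporter above a cutoff set as the average over tested compounds plus their standard deviation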
Target sequence (P55055 whole entry, looked up, the tested form may be a part): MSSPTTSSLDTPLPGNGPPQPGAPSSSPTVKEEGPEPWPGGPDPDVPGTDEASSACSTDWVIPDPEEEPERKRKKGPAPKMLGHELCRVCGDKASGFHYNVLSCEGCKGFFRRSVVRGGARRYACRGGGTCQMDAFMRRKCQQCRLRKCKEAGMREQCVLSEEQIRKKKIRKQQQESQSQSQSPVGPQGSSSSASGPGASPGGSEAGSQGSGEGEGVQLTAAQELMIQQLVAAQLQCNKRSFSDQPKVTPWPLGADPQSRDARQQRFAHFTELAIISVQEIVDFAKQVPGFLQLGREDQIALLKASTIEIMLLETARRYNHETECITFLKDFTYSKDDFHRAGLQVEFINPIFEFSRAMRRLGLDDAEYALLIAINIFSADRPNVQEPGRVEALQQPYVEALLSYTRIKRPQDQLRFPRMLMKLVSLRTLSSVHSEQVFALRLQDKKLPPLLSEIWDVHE
hcDAF12 ag – H. contortus DAF-12 receptor agonists, confirmation, cell-based, luminescence, HEK293, lit1-tk-luc, triplicate; shares compounds with hcDAF-12 act; HEK293 hcDAF-12 lit1-tk-luc reporter; % of Δ7-dafachronic acid response; activation, % at 6.8 µM; 3,400 compounds, 61% hits; AID 743032, 2013;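 active means mean activation across triplicate tests above the threshold derived from the earlier primary screen, cut at about 5.5% in these data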;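 further: 0% = DMSO only wells and 100% = 3 µM Δ7-dafachronic acid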
The depositor's hits bear a star; . = not tested or not shown. The list is not random: actives were taken first. Their share in the collection is about 4.8%.

SMILES | DAX1 inh-1 | SMARCA2 activ | DAX1 inh-2 | hgDAF-12 ag | hcDAF-12 act | ssDAF-12 act | LXRb hcDAF ctr | hcDAF12 ag
Cc1ccc(-c2nc(N/N=C/c3ccncc3)c3ccccc3n2)cc1 | 3 | 2 | -4 | 10 | 15* | 1.1* | 2 | 20*
O=C(COc1ccc2c(c1)OCO2)Nc1nccs1 | 2 | 7 | -2 | 11* | 7.5* | 1.1* | 1 | 6.0*
O=[N+]([O-])c1cccc(-c2nnc(-c3ccc4c(c3)OCO4)o2)c1 | 0 | 4 | 1 | 2 | 0 | 0 | . | .
C[C@@H]1CN([C@@H](C)CO)S(=O)(=O)c2ccc(Br)cc2O[C@H]1CN(C)C(=O)C1CCC1 | 0 | -1 | 1 | -1 | 1 | -1 | . | .
CCCCCC1CC(=O)C=C(C)C1C(=O)OC (stereo not given) | 1 | -6 | 2 | -2 | -2 | -1 | . | .
Cc1ccc(Nc2nc3ccccc3o2)cc1F | 4.0* | 6 | 2 | 12* | 7.3* | 1 | 1 | 5
COc1ccc(C(=O)NC2CCCc3ccccc32)c(OC)c1OC (stereo not given) | 0 | -3 | -1 | -5 | -3 | -2 | . | .
COc1cccc(-c2oc3c(c2C(=O)OCCN(C)C)C(O)CCC3)c1 (stereo not given) | 3 | 4 | . | 1 | 1 | -1 | . | .
COc1ccc(CC(=O)Nc2sc3c(c2C(N)=O)CCCC3)cc1 | 0 | -2 | 0 | -1 | -2 | -2 | . | .
O=C(CSc1nnc2ccccn12)N1CCc2ccccc21 | 3 | 5 | 2 | 13* | 7.3* | 0 | 1 | 5.7*
Fc1ccc(C2Nc3cccc4cccc(c34)N2)cc1 | -1 | 0 | 1 | 4 | 7.1* | 0 | 0 | 3
CCc1ccc(N2NC(=O)/C(=C/C=C/c3ccco3)C2=O)cc1 | 0 | 0 | -1 | 0 | 7.7* | 0 | 0 | 1
COc1cc([N+](=O)[O-])ccc1N/C=C/C(=O)c1cccs1 | 3 | 4 | -2 | 17* | 17* | 2.3* | 1 | 16*
Cc1cccc(C)c1NC(=O)/C(C#N)=C/c1ccc(-c2ccc(C(=O)O)cc2)o1 | 1 | 2 | 4.3* | 8 | 7.0* | 0 | 1 | 5
COc1ccccc1Cc1c(C(C)(C)C)nc2ccc(C)cn12 | 0 | 4 | . | 7 | 6.6* | 1 | 0 | 4
O=C(NCCCn1ccnc1)c1[nH]c(C(F)(F)F)nc1-c1ccccc1 | 0 | -1 | . | 2 | 0 | -1 | . | .
COc1ccccc1C(=O)NC(=O)Nc1cccc(Cl)c1 | 2 | 7 | 4 | 14* | 13* | 1 | 2 | 18*
O=C(N/N=C/c1cccc2ccccc12)c1ccccc1Cl | 0 | 4 | 0 | 2 | -2 | -1 | . | .
C[C@H]1CN([C@@H](C)CO)S(=O)(=O)c2ccc(-c3ccncc3)cc2O[C@H]1CN(C)C(=O)c1cccc(F)c1 | 0 | 2 | 1 | 1 | 1 | -1 | . | .
COc1ccccc1C(=O)NNC(=O)C1CCN(C(=O)OC(C)(C)C)CC1 | 0 | -2 | 0 | 1 | 7.1* | 0 | 0 | 5
CC(C)N(C(C)C)S(=O)(=O)c1ccc(NN)nc1 | 0 | 0 | 1 | -1 | 0 | 0 | . | .

Source: PubChem (The Scripps Research Institute Molecular Screening Center)
